Several values for one entry are separate records, joined by “and”; a condition that tells them apart may be missing. Equal values may be shown once. Compounds without any hit were thinned out: in the full panel of roughly 79,000, 15% have a hit. Rule as the data show it: active = growth inhibition above about 70%; inactive = the rest.
Experiments:
[1] = NCI Yeast Anticancer Drug Screen. Data for the rad50 strain (AID 155);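 also: 0% = growth of vehicle-only cultures of the same strain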; settings: S. cerevisiae rad50 strain growth inhibition; at 50.0 µM; stronger effect = higher value
In short: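 DNA repair mutant yeast, compound exposure, growth read-out; inhibition is taken relative to vehicle.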

[2] = NCI Yeast Anticancer Drug Screen. Data for the mec2-1 strain (AID 157); settings: S. cerevisiae mec2-1 strain, at 50.0 µM, stronger effect = higher value
In short: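 Test agents were screened against the mec2-1 yeast strain, with defined DNA repair or cell cycle alteration. Growth was scored as inhibition against vehicle-only controls.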

[3] = NCI Yeast Anticancer Drug Screen. Data for the sgs1 mgt1 strain (AID 161);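 also: 0% = growth of cultures given vehicle only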; settings: S. cerevisiae sgs1 mgt1 strain, at 50.0 µM, stronger effect = higher value
In short: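 Test agents were incubated with a DNA-repair-mutant yeast strain. Growth was then read and compared against vehicle-treated controls.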

[4] = NCI Yeast Anticancer Drug Screen. Data for the cln2 rad14 strain (AID 165);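 also: 0% = growth equal to vehicle treated cultures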; settings: S. cerevisiae cln2 rad14 strain, at 50.0 µM, stronger effect = higher value
In short: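 Growth of compound-exposed yeast (cln2 rad14 genotype) measured and expressed as inhibition relative to vehicle.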

[5] = NCI Yeast Anticancer Drug Screen. Data for the bub3 strain (AID 167); settings: S. cerevisiae bub3 mutant strain, at 50.0 µM, stronger effect = higher value
In short: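 In this screen, a yeast mutant lacking normal mitotic checkpoint function is challenged with compound. Relative growth versus vehicle gives the inhibition value.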

[6] = NCI Yeast Anticancer Drug Screen. Data for the mlh1 rad18 strain (AID 175); settings: S. cerevisiae mlh1 rad18 strain growth inhibition; at 50.0 µM; stronger effect = higher value
In short: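 In this whole-cell yeast screen, a strain with altered DNA damage repair is challenged with compound, and its growth is measured against matched vehicle-treated controls.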

Measured: growth inhibition

CC(N)(CCO)C(=O)O (configuration not stated)
inactive: [1] 1.25% and -1.8% | [2] 11.9% and -3% | [3] -5.95% and -19.4% | [4] 1.4% and -18% | [5] -5.5% and 8.75% | [6] 3.95% and 7.2%

Nc1ccc(S(=O)(=O)Nc2cnc3ccccc3n2)cc1
inactive: [1] -11.1% and -2.05% | [2] -1.95% and -1.25% | [3] 2.25% and -5.9% | [4] -20.2% and -30.1% | [5] -11.2% and -10.6% | [6] -4.45% and -6.45%

O=C1C(O)=C(Cl)C(=O)C(O)=C1Cl
inactive: [1] 6.7% and 13.6% | [2] 2.3% and -26.3% | [3] -2.15% and 25.3% | [4] -0.2% and 5.3% | [5] 29.9% and -11.3% | [6] -12.9% and -3.2%

O=C(O)C(O)C(O)C(O)C(=O)CO (configuration not stated)
inactive: [1] -2.25% and -13.1% | [2] -27.3% and -1.05% | [3] -4.9% and -10.4% | [4] -32.6% and -40.5% | [5] -16.9% and -42.5% | [6] -19.2% and 13.7%

COC(=O)c1ccc(O)cc1
inactive: [1] 27.3% and 4.9% | [2] 14.6% and 25.4% | [3] 13.8% and 12.4% | [4] 3.9% and 14.8% | [5] -11.6% and -4.5% | [6] 8.9% and -0.35%

CCCC(=O)Oc1ccccc1C(C)C
inactive: [1] 12.5% and 2.75% | [2] 11.9% and -21.8% | [3] 11% and -5.25% | [4] 14.1% and -8.9% | [5] 6.8% and -0.15% | [6] 1.65% and -19.6%

Cc1c2cc(O)c(=O)cc-2oc2cc(O)c(O)cc12
inactive: [1] 45.9% and 30.5% | [2] 29.6% and 6.2% | [3] 36.1% and 50.1% | [4] 20.9% and 31.9% | [5] 36.7% and 47.6% | [6] 40.1% and 34.9%

CC1(O)C(=O)OC(CO)C1O (configuration not stated)
inactive: [1] 1.4% and 7.1% | [2] 1.6% and 7.15% | [3] -3.45% and -1% | [4] -15.8% and -6.6% | [5] -5.65% and 2.4% | [6] 5.1% and 3.25%

O=C(O)Cc1ccc(C2CCC(O)CC2)cc1 (configuration not stated)
inactive: [1] 2.75% and 8.45% | [2] -5.35% and -1.85% | [3] 3.05% and 21.2% | [4] -17.8% and -4.3% | [5] -0.15% and 5.4% | [6] 0.9% and 1%

CC(=O)NC(C(=O)O)=C(C)C
inactive: [1] -9.2% and 18% | [2] -7.55% and -6.25% | [3] -1.45% and 13.9% | [4] -16.9% and 16.8% | [5] 7.95% and 2.25% | [6] -5.2% and 27.9%

O=S(=O)(O)NC1CCCCC1
inactive: [1] 29.4% and 4.8% | [2] 16.2% and -1.15% | [3] -7.7% and -4.9% | [4] -50.7% and -6.3% | [5] 11.4% and 10.1% | [6] 11.8% and -9.45%

CN(C)c1ccc(/C=C2\c3ccccc3-c3ccc([N+](=O)[O-])cc32)cc1
inactive: [1] 20.9% and 6.65% | [2] -9.8% and -6.75% | [3] -21.1% and -11% | [4] -27.2% and -8.2% | [5] -19.6% and 4.45% | [6] -4.35% and 8%

CC(=O)NC1CCC(C(F)(F)F)CC1 (configuration not stated)
inactive: [1] 9.9% and 2.15% | [2] 5.75% and -5.7% | [3] -9.5% and -4.95% | [4] -6.2% and -21.2% | [5] -1.75% and -2.55% | [6] 12.8% and 8.05%

CC1(C)OCC(C2OC(C)(C)OC2C2OC(O)C=CC2=O)O1 (configuration not stated)
inactive: [1] 19.8% and 18.5% | [2] 18.9% and 2.1% | [3] 24.6% and 6.5% | [4] 9.05% and -4.9% | [5] 24.9% and 10.9% | [6] 20.3% and 10.6%

COc1cc2c(cc1OC)CN1CCc3cc(OC)c(OC)cc3C1C2 (configuration not stated)
inactive: [1] -1.3% and 16.1% | [2] -54.6% and 11.9% | [3] -28.2% and 14.3% | [4] 0.7% and 7.8% | [5] -51.4% and 17.4% | [6] -38.5% and 18.1%

CC(=O)Nc1cccc2c1C(=O)OC2=O
inactive: [1] 8.65% and 1.9% | [2] -3.9% and -0.15% | [3] 5.05% and -16.7% | [4] -6.3% and -20.6% | [5] -1.9% and -0.8% | [6] -8.1% and -4.7%

CC(C)(N)CCC(=O)O
inactive: [1] 10.3% and -0.25% | [2] 20.9% and 3.7% | [3] 12.6% and -1.85% | [4] -3.05% and -7.2% | [5] -28.7% and 11.1% | [6] 6.8% and -3.15%

NC(=O)CC(N)C(=O)O (configuration not stated)
inactive: [1] -4.4% and -5.3% | [2] -30.1% and -1.65% | [3] -10.8% and -4.4% | [4] -1% and 11.7% | [5] 1.5% and -13.7% | [6] 0.7% and 2.65%

CC(=O)N1CCN(C(C)=O)C2C1N(C(C)=O)CCN2C(C)=O (configuration not stated)
inactive: [1] -11.7% and 11.8% | [2] -18.9% and -10.6% | [3] -24.6% and 11.8% | [4] -20.1% and 27% | [5] -19.6% and 19.8% | [6] -17.1% and 35.9%

NC1CCC(N)CC1 (configuration not stated)
inactive: [1] 7.75% and 9.05% | [2] 10% and -5.85% | [3] 0.2% and 0.75% | [4] -11.8% and -16.1% | [5] 8.65% and 10.4% | [6] -6.35% and 1.4%

CCCCc1c(C#N)c(=O)n2c(N)c(C(=O)OCC)cnc2c1SC
inactive: [1] -8.45% and 11.1% | [2] -3.4% and 14.9% | [3] 8.3% and -12.1% | [4] -7.6% and -34% | [5] 5.65% and -7.9% | [6] 9.15% and -5.05%

CC(COC(=O)c1ccccc1)NC1CCCCC1 (configuration not stated)
inactive: [1] 12.3% and 21.9% | [2] 1.05% and -0.85% | [3] 13.7% and 10.7% | [4] -27.6% and -0.55% | [5] -10.3% and 0.7% | [6] 10.4% and -0.2%

Source: PubChem BioAssay (NCI)
